A selection: hits, their analogues and other compounds. The true share with any hit is near 12%.
Sfp inh – inhibitors of Bacillus subtilis Sfp phosphopantetheinyl transferase. Biochemical Sfp PPTase activity, qHTS. Q9F4F7. 3.5% of 310,000 active. Potency, µM, actives largely listed as inhibitors;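 also: the enzyme is Sfp with the accession as filed and its product quenches rhodamine fluorescence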
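Buffer: 50 mM Hepes-Na pH 7.6, 10 mM MgCl2, 0.01% Nonidet P-40, 0.01% BSA. Enzyme 15 nM, pre-exposed to compound 15 min; substrates then added and fluorescence change tracked over 30 min.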
JMJD2A Tudor inh – blocks the human JMJD2A Tudor domain | AID 504339 | 4.4% of 390,000 active | Potency, µM (series often up to 114 µM), actives largely listed as inhibitors | AlphaScreen JMJD2A-Tudor / H3K4me3 peptide binding; also: nearly all actives have a fitted effect of over 50% in size
BAZ2B inh – BAZ2B (human) inhibition; 4.4% of 360,000 active; Potency, µM (titrated, usually from 114 µM), usual class: inhibitors; Q9UIF8; AID 504333; AlphaScreen BAZ2B-H3K14Ac peptide displacement; also: nearly all actives have a fitted effect of over 60% in size
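BAZ2B 50 nM plus b-H3(5-23)K14Ac 50 nM, PBS pH 7.4/0.01% Tween-20, 30 min RT; compound added (max 110 uM), 30 min RT; streptavidin donor/Ni-chelate acceptor beads 10 ug/mL final, 20 min dark; AlphaScreen read.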
G9a inh – blocks human histone lysine methyltransferase G9a | Potency, µM (highest dose often 102 µM), most hits filed as inhibitors | G9a H3K9 monomethylation, AlphaScreen, 2 h | 8.8% of 350,000 active | Q96KQ7; also: nearly all actives have a fitted effect of over 75% in size
Target sequence (Q96KQ7 913-1193 limits assumed): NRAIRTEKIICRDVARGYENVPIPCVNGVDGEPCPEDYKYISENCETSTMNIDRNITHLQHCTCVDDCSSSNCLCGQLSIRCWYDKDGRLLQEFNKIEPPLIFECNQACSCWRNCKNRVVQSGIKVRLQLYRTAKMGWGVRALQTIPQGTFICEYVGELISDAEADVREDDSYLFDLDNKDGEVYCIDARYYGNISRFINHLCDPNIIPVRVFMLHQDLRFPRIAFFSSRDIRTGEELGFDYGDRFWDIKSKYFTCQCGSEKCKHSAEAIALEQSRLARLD
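G9a (20 nM) was preincubated 15 min with compound, then reacted 2 h at room temperature with 500 nM biotin-H3K9 peptide and 20 µM SAM. Monomethyl-H3K9 detected by AlphaScreen using anti-H3K9me1 antibody.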
HP1b chromo inh – blocks HP1-beta chromodomain binding to methylated histone tails; 0.56% of 390,000 active; P83916; AID 540317; Potency, µM (series often up to 114 µM), hits mostly inhibitors; AlphaScreen HP1-beta / biotin-H3K9me3 peptide binding; also: nearly all actives have a fitted effect of over 70% in size
Target sequence (P83916 whole entry, looked up): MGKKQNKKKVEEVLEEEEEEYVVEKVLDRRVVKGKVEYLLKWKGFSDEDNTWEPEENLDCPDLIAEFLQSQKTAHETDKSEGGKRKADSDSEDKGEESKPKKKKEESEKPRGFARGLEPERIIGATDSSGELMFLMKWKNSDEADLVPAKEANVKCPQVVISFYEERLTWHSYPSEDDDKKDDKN
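HP1-beta protein (50 nM final) preincubated 30 min at room temperature with biotinylated H3(1-18)K9me3 peptide (50 nM) in PBS pH 7.4, 0.01% Tween-20, then compound added for 30 min. AlphaScreen streptavidin donor/nickel chelate acceptor beads (10 ug/mL final), 30 min dark, luminescence read.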
Each line names hits and unclear results; the compound was inactive in the other large screens. Calls follow the shape of the dose curve; as a rule, active = well fitted curve in the direction sought with a large enough effect; inconclusive = small, poorly fitted or top-dose-only effect, or another doubt; inactive = no such curve, though single readings can be large; an effect the other way counts as inactive or inconclusive.

Cc1ccc(CN2CCN(/N=C/c3ccc(C(=O)O)cc3)CC2)c(C)c1	BAZ2B inh inconclusive, G9a inh inconclusive
COC(=O)c1cc(-c2ccccc2)sc1NC(=O)CN1C(=O)c2ccccc2C1=O	Sfp inh 20µM, JMJD2A Tudor inh inconclusive, G9a inh 10µM, HP1b chromo inh inconclusive
C/C(CCN1CCCCc2nc(C)c(C)cc21)=N\O[C@@H](C)CN1CCCc2nc(C)c(C)cc21	none (no result: JMJD2A Tudor inh, BAZ2B inh, G9a inh, HP1b chromo inh)
CCc1ccc(N/C(SC)=C(/C#N)C(N)=O)cc1	none
O=C(CSc1nc2ccccc2nc1N1CCCCC1)N1CCN(c2ccccc2)CC1	none
Cc1ccc(/C=C/C(=O)OCC(=O)NCc2ccccc2)o1	G9a inh 44.7µM (no result: Sfp inh)
CC(C)C[C@H](NC(=O)[C@H](CC(C)C)NC(=O)[C@@H](Cc1c[nH]c2ccccc12)NC(=O)[C@H](Cc1ccccc1)NC(=O)[C@@H](Cc1c[nH]c2ccccc12)NC(=O)[C@H](CCC(N)=O)NC(=O)[C@H](CCC(N)=O)NC(=O)[C@@H]1CCCN1C(=O)[C@H](CCCCN)NC(=O)[C@@H]1CCCN1C(=O)[C@H](N)CCCN=C(N)N)C(N)=O	none (no result: JMJD2A Tudor inh, BAZ2B inh, G9a inh, HP1b chromo inh)
CCCN(CCC)C(=O)c1ccc2c(c1)S(=O)(=O)c1ccccc1C2=O	JMJD2A Tudor inh inconclusive, G9a inh 79µM
CC(=N)c1c(O)c2ccccc2oc1=O	none
Cc1ccc(NC(=O)c2c(C)oc3ccc(O)c(CN(C)Cc4ccccc4)c23)c(C)c1	none (no result: Sfp inh)
COC(=O)c1ccc(/C=N/N2CCN(Cc3ccc(C)cc3C)CC2)cc1	JMJD2A Tudor inh inconclusive, BAZ2B inh 40µM, G9a inh inconclusive
COc1cc(/C=N/Nc2ccc(C(=O)O)cc2)ccc1O	Sfp inh inconclusive, JMJD2A Tudor inh inconclusive, BAZ2B inh 50µM, G9a inh inconclusive, HP1b chromo inh 50µM
CCN(Cc1ccccc1)C(=O)C1CCN(Cc2sccc2C)CC1	JMJD2A Tudor inh 2.8µM, G9a inh 8.9µM, HP1b chromo inh inconclusive
CCOC(=O)C1(C)/C(=N/Nc2ccc(S(N)(=O)=O)cc2)C(=O)C(=O)N1c1ccccc1 (configuration not stated)	G9a inh 35µM
COC(=O)Cn1c(CCS(=O)(=O)c2ccc(C)c(C)c2)nc2ccccc21	G9a inh inconclusive
CCOc1ccccc1CNc1nc2nc(C)cc(C)n2n1	none (no result: Sfp inh)
O=C(O)c1ccc(NS(=O)(=O)c2ccc3c(c2)C(=O)c2ccccc2C3=O)cc1	G9a inh 44.7µM
CCSc1oc(-c2ccc(F)cc2)nc1S(=O)(=O)c1ccc(C)cc1	G9a inh 17.8µM (no result: Sfp inh)
CCOc1ccc(NS(=O)(=O)c2coc(C(N)=O)c2)cc1	none
CC(=O)Nc1ccc(-c2csc(Nc3cccc(C)n3)n2)cc1	none
O=C(/C=C/c1ccco1)N1CCN(S(=O)(=O)c2cccs2)CC1	Sfp inh 16µM, JMJD2A Tudor inh inconclusive, BAZ2B inh inconclusive, G9a inh 40µM, HP1b chromo inh inconclusive
CCC(CO)n1c(=S)[nH]c2cc(OC)c(OC)cc2c1=O (configuration not stated)	JMJD2A Tudor inh 25.1µM, G9a inh 17.8µM
COc1ccc(CC(=O)NCc2n[nH]c(=S)n2-c2cccc(Cl)c2)cc1	JMJD2A Tudor inh 50µM, G9a inh 3.2µM
CN(C)c1ccc(CC2C(=O)Nc3ccccc32)cc1 (configuration not stated)	Sfp inh 45µM, JMJD2A Tudor inh 7.1µM, BAZ2B inh inconclusive, G9a inh 3.2µM, HP1b chromo inh 28µM
CCOC(=O)/C=C/C(=O)Nc1cc(S(=O)(=O)Nc2ccc(OC)cc2)ccc1N1CCOCC1	G9a inh 45µM (no result: Sfp inh)
CC(C)(C)n1nc2c(c1NC(=O)Cc1ccc(F)cc1)CSC2	Sfp inh inconclusive, G9a inh 44.7µM
O=C(Nc1nc(-c2ccc(Br)cc2)cs1)c1cccnc1	none
CCOC(=O)CN1C(=O)N[C@H](c2ccc(Br)cc2)C(C(C)=O)=C1C	Sfp inh inconclusive, G9a inh 45µM
Clc1ccc(OCCCCN2CCCCC2)cc1	JMJD2A Tudor inh 1µM, BAZ2B inh 50µM, G9a inh 10µM, HP1b chromo inh inconclusive
COc1cc(C(=O)N2CCN(C(=O)c3ccccc3)CC2)cc(OC)c1OC	G9a inh inconclusive
COc1ccc(NC(=O)Cn2cc(C(=O)c3ccc(C)c(C)c3)c(=O)c3cc(OC)ccc32)cc1	none (no result: Sfp inh)
COc1cccc(N2CCN(C(=O)CCCCCNc3nc(=S)[nH]c4ccccc34)CC2)c1	BAZ2B inh 31.6µM
Cc1cccc(OCCn2c(-c3ccc(Cl)cc3)nc3ccccc3c2=O)c1	none (no result: Sfp inh)
Cc1ccc(C=C2C(=O)c3ccccc3C2=O)s1	Sfp inh inconclusive, JMJD2A Tudor inh inconclusive, BAZ2B inh 16µM, G9a inh inconclusive, HP1b chromo inh inconclusive
COc1ccc(NC(=O)CN2CCN(S(=O)(=O)c3cccs3)CC2)cc1Cl	none (no result: Sfp inh)
CCc1ccc(NC(=O)CC2C(=O)N(c3cccc(OC)c3)C(=O)N2C2CCCC2)cc1 (configuration not stated)	BAZ2B inh inconclusive, G9a inh 7.94µM (no result: Sfp inh)
O=C(Nc1ccc(-n2nncc2-c2ccccc2)cc1)c1ccccc1	none (no result: Sfp inh, BAZ2B inh, G9a inh)
CC(C)C(=O)Nc1nc(-c2ccc3c(c2)CCN3C(=O)C2CC2)cs1	G9a inh inconclusive
Cc1ccc(OCC(=O)N2CCC(N3CC(C)CC(C)C3)CC2)cc1 (configuration not stated)	JMJD2A Tudor inh 1.6µM, G9a inh 25µM, HP1b chromo inh inconclusive
Cc1cc(C(=O)N/N=C/c2ccc(-c3cccc([N+](=O)[O-])c3)o2)n[nH]1	none
O=C(N/N=C1\CC2CC=CC12)c1ccc(O)cc1 (configuration not stated)	none (no result: BAZ2B inh)
O=C(Cc1cccs1)NCc1cccc(Cl)c1	JMJD2A Tudor inh 89.1µM
Cc1oc(-c2ccccc2)cc1C(=O)NC(Cc1c[nH]c2ccccc12)C(=O)O (configuration not stated)	Sfp inh 40µM, JMJD2A Tudor inh inconclusive, G9a inh inconclusive
O=C(COC(=O)/C=C/c1cccs1)NC(c1ccccc1)c1ccccc1	none
COc1cccc(CN(C)C(=O)c2cc(-c3ccc(OC)c(OC)c3)nc3ccccc23)c1	none (no result: G9a inh)
CC(=O)Nc1ccc(NC(=O)CSc2ccccn2)cc1	none
CCOc1ccc(NC(=O)C(=O)NCCc2sc(-c3ccc(C)cc3)nc2C)cc1	none (no result: Sfp inh)
O=[N+]([O-])c1ccc(S(=O)(=O)N2CCn3cccc3C2c2ccc(Br)cc2)cc1 (configuration not stated)	JMJD2A Tudor inh inconclusive, BAZ2B inh inconclusive, G9a inh 7.9µM (no result: Sfp inh)

Source: PubChem BioAssay
